About 79,000 compounds went through this panel and 15% of them were active in at least one assay; those are over-represented in the sample as a whole. Calls of active or inactive are those of the source. No stated cut-off is given here; in the data, active means growth inhibition above about 70%; inactive means the rest.

This experiment can be described thus: NCI Yeast Anticancer Drug Screen. Data for the sgs1 mgt1 strain (AID 161).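 Further: 0% = growth of cultures given vehicle only.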 To be noted: S. cerevisiae sgs1 mgt1 strain, at 50.0 µM, hits give high values. In short, it runs like this:
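Inhibition of yeast growth, normalised to vehicle-treated controls, is reported for a strain bearing genetic alterations in DNA damage repair.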
For `COc1cccc(NC(=O)CC(=O)NN2C(=O)/C(=C/c3ccc(N(CCC#N)CCC#N)cc3)N=C2c2cc([N+](=O)[O-])ccc2Cl)c1`, the growth inhibition was 16.4% (inactive).
The result for `CC(C)(C)[Si](C)(C)OCCc1ccccc1C1CC2(S(=O)(=O)c3ccccc3)ON1CC2S(=O)(=O)c1ccccc1` (stereo not drawn) reads -8.2% (inactive); that for `Nc1ccc(N2N=C(N3CCCC3)CC2=O)cc1`, -10.8% (inactive); that for `OCc1ccc2ccccc2n1`, 21.6% (inactive).
As to `COc1ccc(CCNC(=S)N/C=C(\C#N)S(=O)(=O)c2ccc(C)cc2)cc1OC`, the growth inhibition is 4.55% (inactive).
As for `O=C(/C=C\c1ccc(Cl)cc1)OCCCCOC(=O)/C=C/c1ccc(Cl)cc1`, the growth inhibition is -4.45% (inactive).
For `Oc1ccccc1/C=N/Nc1nc(N/N=C/c2ccccc2O)nc(N/N=C/c2ccccc2O)n1`, the growth inhibition was 27.4% (inactive).
As for `CC(C)CCCC(C)C1CCC2C3CC=C4CC(OC5CCC6(C)C(=CCC7C6CCC6(C)C(C(C)CCCC(C)C)CCC76)C5)CCC4(C)C3CCC12C` (stereo not drawn), the growth inhibition was -17.1% (inactive).
With `COc1ccc(N2C(=O)[C@@H]3[C@H](C2=O)c2[nH]c4ccccc4c2C2CCC(C(C)(C)C)C[C@@H]23)cc1` (stereo partly drawn) the figure was 12.3% (inactive).
Regarding `C=CCC1(C(C)C(O)c2cc(OC)c(OC)c(OC)c2)CC(O)C=CC12OCCO2` (stereo not drawn), the growth inhibition was 1.5% (inactive).
With `CCOc1ccc(N2C(=O)C(=O)C(C#N)(c3nc4ccccc4o3)C(=O)C2=O)cc1` the figure was 5.95% (inactive).
Take `CC(=O)c1ccc(N2CCCCC2)cc1`: the growth inhibition is 4.55% (inactive).
With `CCOC(=O)c1ccc(Nc2cnc3ccc(C(F)(F)F)cc3n2)cc1` the figure was 24.9% (inactive).

The record behind these values is PubChem BioAssay (NCI).
